HEK293 viab – cell viability loss counter-screen; HEK-293-SNCA-luc viability, GF-AFC fluorescence, 24 h; 0.12% of 150,000 active; Potency, µM (titrated, usually from 57.1 µM), without a hit: at the top dose activity change, negative = cytotoxicity, actives largely listed as cytotoxic;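 further: 0% = DMSO-treated cells and -100% = medium-only wells without cells; nearly all actives have a fitted effect of over 30% in size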
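Cytotoxicity counterscreen: after 24 h compound treatment of genome-edited SNCA-luciferase HEK-293 cells, live-cell protease substrate GF-AFC read by fluorescence after 30 min; activity scaled between DMSO (0%) and medium-only (-100%), curves Hill-fitted.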
NPR1 antag – human Npr1 receptor antagonism | AID 1347048 | 1.6% of 76,000 active | HEK293 hNpr1 GloSensor cGMP, ANP-stimulated luminescence | Potency, µM (series often up to 46.3 µM), without a hit: at the top dose activity change, negative = inhibition, hits mostly inhibitors; calls by dose curve; further: on the % scale 0 is the no-effect control and ±100 the full control effect; nearly all actives have a fitted effect of over 60% in size
Target sequence (P16066 whole entry, looked up): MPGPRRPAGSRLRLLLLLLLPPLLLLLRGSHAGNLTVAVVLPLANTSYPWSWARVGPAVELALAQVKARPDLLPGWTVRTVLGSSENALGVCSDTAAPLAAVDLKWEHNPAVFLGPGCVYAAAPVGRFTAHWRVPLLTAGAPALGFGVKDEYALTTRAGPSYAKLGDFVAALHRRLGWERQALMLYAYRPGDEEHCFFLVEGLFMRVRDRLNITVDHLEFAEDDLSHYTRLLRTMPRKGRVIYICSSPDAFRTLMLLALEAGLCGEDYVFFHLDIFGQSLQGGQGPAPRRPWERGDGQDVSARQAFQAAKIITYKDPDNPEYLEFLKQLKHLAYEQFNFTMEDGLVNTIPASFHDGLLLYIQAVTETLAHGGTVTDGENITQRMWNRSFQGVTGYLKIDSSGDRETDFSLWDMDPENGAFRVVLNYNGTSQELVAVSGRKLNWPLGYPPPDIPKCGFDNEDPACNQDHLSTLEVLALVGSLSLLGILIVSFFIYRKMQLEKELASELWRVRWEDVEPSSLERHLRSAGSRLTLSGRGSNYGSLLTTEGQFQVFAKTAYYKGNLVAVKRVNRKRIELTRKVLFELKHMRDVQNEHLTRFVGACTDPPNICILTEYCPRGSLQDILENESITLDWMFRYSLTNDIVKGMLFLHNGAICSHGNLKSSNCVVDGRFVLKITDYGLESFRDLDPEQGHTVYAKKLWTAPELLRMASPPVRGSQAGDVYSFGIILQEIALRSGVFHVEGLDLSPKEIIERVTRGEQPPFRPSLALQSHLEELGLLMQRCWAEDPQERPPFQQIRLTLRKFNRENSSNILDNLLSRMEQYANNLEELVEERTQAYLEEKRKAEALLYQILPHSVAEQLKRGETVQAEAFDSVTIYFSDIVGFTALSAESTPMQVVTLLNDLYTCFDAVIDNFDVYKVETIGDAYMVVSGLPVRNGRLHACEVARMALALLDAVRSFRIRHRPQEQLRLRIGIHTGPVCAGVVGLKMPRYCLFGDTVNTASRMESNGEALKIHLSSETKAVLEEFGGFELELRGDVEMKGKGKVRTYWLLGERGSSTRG
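HEK293 cells stably expressing human Npr1 and cGMP GloSensor pGS-40F, loaded 2 h with 2% GloSensor reagent, given compound 30 min at room temperature. Luminescence read before and 20 min after 0.1 nM hNppA.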
HEK cytotox – kills HEK 293 cells; HEK 293 viability, ATP luminescence (CellTiter-Glo), 48-72 h; Potency, µM (top dose mostly 115 µM), inactives show at the highest dose activity change, negative = cytotoxicity, most hits filed as inhibitors; 6.6% of 94,000 active; further: on the % scale 0 is the no-effect control and ±100 the full control effect; nearly all actives have a fitted effect of over 60% in size
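HEK 293 cells seeded at 250 cells/well were exposed to compound for 48 or 72 hr at 37 degree Celsius. Viability taken as ATP content by CellTiter-Glo luminescence.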
SNCA expr inh – inhibitors of alpha-synuclein (SNCA) gene expression. 0.17% of 140,000 active. AID 1671194. Potency, µM (top dose mostly 57.2 µM), without a hit: at the highest dose activity change, negative = inhibition, usual class: inhibitors. HEK-293 SNCA-luciferase knock-in, luminescence, 24 h;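 further: plate controls were DMSO cells for no effect and cell-free wells for full effect; nearly all actives have a fitted effect of over 45% in size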
FLuc inh-1 – inhibitors of firefly (Photinus pyralis) luciferase; P08659; purified P. pyralis luciferase, luminescence, biochemical; Potency, µM (series often up to 115 µM), most hits filed as inhibitors; 2.5% of 76,000 active; AID 1347043; further: on the % scale 0 is the no-effect control and ±100 the full control effect; nearly all actives have a fitted effect of over 65% in size
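Inhibitors were tested against purified firefly luciferase in a biochemical, low-substrate format (both substrates at 10uM) and luminescence measured with a CCD imager.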
NIH3T3 tox – kills NIH 3T3 cells; NIH 3T3 viability, CellTiter-Glo ATP luminescence, 48-72 h; Potency, µM (series often up to 96.7 µM), without a hit: top-dose activity change, negative = cytotoxicity, most hits filed as inhibitors; 4.3% of 94,000 active; further: on the % scale 0 is the no-effect control and ±100 the full control effect; nearly all actives have a fitted effect of over 55% in size
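Viability of NIH 3T3 cells after 48 or 72 hr compound treatment at 37 °C was assessed by CellTiter-Glo, with luminescence imaged following a 10 min room-temperature step.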
FLuc SDR -ATP – binders stabilizing firefly luciferase, without ATP | 7.8% of 1,300 active | Purified FLuc-C-HiBiT, Nano-Glo HiBiT luminescence, no ATP | shares compounds with FLuc inh-1 | Potency, µM (doses to about 32.7 µM), inactives show at the top dose activation (signal gain), most hits filed as activators; further: nearly all actives have a fitted effect of over 55% in size
FLuc SDR ATP – binders stabilizing firefly luciferase, plus ATP. 8.7% of 1,300 active. Potency, µM (top dose mostly 32.7 µM), inactives show at the top dose activation (gain of signal), actives largely listed as activators. shares compounds with FLuc inh-1. purified FLuc-C-HiBiT + ATP, HiBiT complementation luminescence;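 further: signal reports ligand binding via conformational change of the enzyme rather than luciferase catalysis; % of control where 0% means no effect; nearly all actives have a fitted effect of over 55% in size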
FLuc inh-2 – inhibitors of firefly luciferase enzymatic activity; shares compounds with FLuc inh-1; Potency, µM (highest dose often 32.7 µM), inactives show at the highest dose activity change, negative = inhibition, most hits filed as inhibitors; 42% of 1,300 active; purified FLuc-C-HiBiT enzyme, luciferin luminescence; further: on the % scale 0 is the no-effect control and ±100 the full control effect; nearly all actives have a fitted effect of over 70% in size
The depositor's hits bear a star; [ ] = remark or other dose. Only some compounds are listed: those with a hit (about 7.4% of all), similar ones and a draw of the others. Unless noted, the call rests on the fitted dose curve; in most records, active means well fitted curve in the direction sought with a large enough effect; inconclusive means small, poorly fitted or top-dose-only effect, or another doubt; inactive means no such curve, though single readings can be large; an effect the other way counts as inactive or inconclusive. Potency means the concentration at half of the fitted maximal effect.

`Cc1c(C(C)NC(=O)CCN2CCCCCC2=O)cnn1-c1cccc(F)c1` (stereo not given) gave HEK293 viab 4%, NPR1 antag -9%, HEK cytotox -23%, SNCA expr inh 7%, FLuc inh-1 inactive and NIH3T3 tox -26%.
Screening COc1ccc(Nc2nc(-c3cccc(OC)c3)no2)cc1 returned HEK293 viab -15%, NPR1 antag inconclusive, HEK cytotox inconclusive, SNCA expr inh 94%, FLuc inh-1 2.5µM*, NIH3T3 tox -64%, FLuc SDR -ATP 21%, FLuc SDR ATP 16% and FLuc inh-2 7.9µM*.
For Cc1nc(N2CCCCC2)ncc1C(=O)N[C@H]1[C@H]2CCO[C@H]2[C@@H]1N(C)C the results were HEK293 viab 10%, NPR1 antag 1%, HEK cytotox inactive, SNCA expr inh -28%, FLuc inh-1 inactive and NIH3T3 tox inactive.
Screening CC(NC(=O)c1cccc2c1CCN2C(=O)Nc1ccccc1)c1cccnc1 (stereo not given) returned HEK293 viab -21%, NPR1 antag -28%, HEK cytotox inconclusive, SNCA expr inh -16%, FLuc inh-1 6.3µM*, NIH3T3 tox -21%, FLuc SDR -ATP 18%, FLuc SDR ATP 3.1µM* and FLuc inh-2 1.8µM*.
Screening COc1ccc(C2(C(=O)N3CCN(Cc4ccccc4)CC3)CCOCC2)cc1 returned HEK293 viab 2%, HEK cytotox -12%, SNCA expr inh 10% and NIH3T3 tox -13%.
CC1=C[C@@H](CNCc2ccccc2O)[C@H](C(C)C)C[C@H]1Cc1nc2c(C)cccc2[nH]1 was read as HEK293 viab inconclusive, NPR1 antag inconclusive, HEK cytotox inconclusive, SNCA expr inh inconclusive, FLuc inh-1 inactive and NIH3T3 tox inconclusive.
For Clc1cc(NCC2CCCCC2)n2nccc2n1 the results were HEK293 viab -1%[87.6 µM], NPR1 antag -20%[70.6 µM], HEK cytotox inconclusive, SNCA expr inh -6%[87.6 µM], FLuc inh-1 inactive and NIH3T3 tox inconclusive.
Screening C[C@H]1[C@@H]2[C@@H](O)C([C@H](C)C(=O)NCc3ccc(F)cc3)CC[C@@]2(C)CC[C@@H]1NC(=O)C1CCCCC1 (stereo not given in full) returned HEK293 viab -14%, NPR1 antag -18%, HEK cytotox -29%, SNCA expr inh -5%, FLuc inh-1 inactive and NIH3T3 tox -25%.
`CCOc1ccccc1CNC(=O)C1CCN(C(=O)c2ncn3c2COC(c2ccccc2)C3)CC1` (stereo not given) gave HEK293 viab 9%, NPR1 antag -12%, HEK cytotox -5%, SNCA expr inh 80%, FLuc inh-1 4µM*, NIH3T3 tox -21%, FLuc SDR -ATP 12%, FLuc SDR ATP 2.2µM* and FLuc inh-2 3.1µM*.
Screening Cc1cccc(NC(=O)N2CCc3c(C(=O)N4CCN(C)CC4)cccc32)c1 returned HEK293 viab inconclusive, NPR1 antag -25%, HEK cytotox inconclusive, SNCA expr inh inconclusive, FLuc inh-1 7.1µM*, NIH3T3 tox -10%, FLuc SDR -ATP 22%, FLuc SDR ATP 2.5µM* and FLuc inh-2 1.8µM*.
`CCCCn1c(=O)c(C(=O)N2CCCC(C)C2)nc2cccnc21` (stereo not given) gave HEK293 viab -7%[87.6 µM], HEK cytotox -15%[172 µM], SNCA expr inh 20%[87.6 µM] and NIH3T3 tox -22%[138 µM].
`CCc1ccc2nc(N3CCC(C(=O)O)CC3)sc2c1` gave HEK293 viab -2%, SNCA expr inh -89%, FLuc SDR -ATP 2.5µM*, FLuc SDR ATP 0.07µM* and FLuc inh-2 0.035µM*.
For COCCNC(=O)C(C)[C@@H]1CCc2c(C)cc(OCC(=O)O)c(C)c2C1 (stereo not given in full) the results were HEK293 viab -2%[87.6 µM], NPR1 antag 4%[70.6 µM], HEK cytotox inactive, SNCA expr inh -8%[87.6 µM], FLuc inh-1 inactive and NIH3T3 tox -8%[138 µM].
CC(=O)Nc1cccc(-c2cc3c(cn2)CN(Cc2ccccc2)CCN3)c1 was read as HEK293 viab -13%[87.6 µM], NPR1 antag 2%[70.6 µM], HEK cytotox inconclusive, SNCA expr inh 6%[87.6 µM], FLuc inh-1 14µM*, NIH3T3 tox inconclusive, FLuc SDR -ATP 20%[49.3 µM], FLuc SDR ATP 17%[49.3 µM] and FLuc inh-2 inconclusive.
CC(C)CNC(=O)N1CCCCC1c1nc(CCOc2ccc(F)cc2)no1 (stereo not given) was read as HEK293 viab -11%, NPR1 antag -24%, HEK cytotox inconclusive, SNCA expr inh -16%, FLuc inh-1 inactive and NIH3T3 tox inconclusive.
Screening CCOc1ccccc1NC(=O)Nc1cccc(-c2ccc(N3CCOCC3)nn2)c1 returned HEK293 viab -2%, NPR1 antag -25%, HEK cytotox 25µM*, SNCA expr inh 7%, FLuc inh-1 2.8µM*, NIH3T3 tox inconclusive, FLuc SDR -ATP 28%, FLuc SDR ATP inconclusive and FLuc inh-2 3.9µM*.
`COc1ccc(C(=O)NC2CCCN(c3cc(-c4ccc(F)cc4)[nH]n3)C2)cc1OC` (stereo not given) gave HEK293 viab -12%, NPR1 antag -2%, HEK cytotox inconclusive, SNCA expr inh 6%, FLuc inh-1 13µM*, NIH3T3 tox -29%, FLuc SDR -ATP 16%, FLuc SDR ATP 13% and FLuc inh-2 inconclusive.
Cc1cccc(NC(=O)Nc2ccc(C)n(CC(=O)N(C)C)c2=O)c1 was read as HEK293 viab -3%, NPR1 antag 3%, HEK cytotox 8%, SNCA expr inh 57%, FLuc inh-1 inconclusive and NIH3T3 tox inactive.
`Nc1ncccc1CN1CCCC12CCN(c1ccc(C(F)(F)F)cn1)CC2` gave HEK293 viab -1%, NPR1 antag -25%, HEK cytotox inconclusive, SNCA expr inh 2%, FLuc inh-1 inactive and NIH3T3 tox inconclusive.
Screening CC(=O)N1CCNc2cc(-c3cccc(F)c3)ncc2C1 returned FLuc SDR -ATP 21%[65.7 µM], FLuc SDR ATP 16%[65.7 µM] and FLuc inh-2 inconclusive.
`COc1ccc(C(=O)N2CCc3ccc(C(=O)Nc4ccc5c(c4)OCCO5)cc32)cc1` gave HEK293 viab inconclusive, NPR1 antag inconclusive, HEK cytotox inconclusive, SNCA expr inh inconclusive, FLuc inh-1 3.2µM*, NIH3T3 tox inconclusive, FLuc SDR -ATP 30%, FLuc SDR ATP inconclusive and FLuc inh-2 5.6µM*.
For COc1cccc(C(=O)N2CCN(C(=O)c3cccc(-c4ccccc4OC)c3)CC2)c1 the results were HEK293 viab 1%[12.5 µM], HEK cytotox inconclusive, SNCA expr inh 3% and NIH3T3 tox inconclusive.
